Values joined by “and” are separate entries in the source; they are usually repeats but may differ in a detail not shown here. Equal entries are not always repeated. The panel holds about 79,000 compounds, 15% with a hit somewhere; the sample as a whole holds those more often. Some structures have more than one record in an assay (separate samples or runs), and their calls can disagree. Active and inactive are the calls of the source. Rule as the data show it: active = growth inhibition above about 70%; inactive = the rest.
What was measured:
[1] = NCI Yeast Anticancer Drug Screen. Data for the rad52 strain (AID 147);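 also: 0% = growth of vehicle-treated control cultures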; conditions: S. cerevisiae rad52 mutant growth inhibition, stronger effect = higher value
Outline: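 Inhibition of yeast growth, referenced to vehicle controls, was the measured output for a strain with defective DNA damage repair.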

[2] = NCI Yeast Anticancer Drug Screen. Data for the wt1 strain (AID 149);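 also: 0% = growth of vehicle-treated wt1 cultures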; conditions: S. cerevisiae wt1 strain (SPY 50644) growth inhibition, stronger effect = higher value
Outline: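 Each compound is tested on wt1 yeast and the loss of growth versus vehicle gives the inhibition value.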

[3] = NCI Yeast Anticancer Drug Screen. Data for the rad50EPP+ strain (AID 151);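 also: 0% = growth of vehicle-treated control cultures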; conditions: S. cerevisiae rad50 mutant strain, stronger effect = higher value
Outline: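 Genetically defined yeast (rad50EPP+, DNA damage repair alteration) is grown with compound, and inhibition of growth is expressed relative to vehicle-treated controls.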

[4] = NCI Yeast Anticancer Drug Screen. Data for the mgt1 strain (AID 153); conditions: S. cerevisiae mgt1 mutant growth inhibition, stronger effect = higher value
Outline: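 In the mgt1 strain, test compounds were added and growth inhibition was determined relative to vehicle-treated controls.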

[5] = NCI Yeast Anticancer Drug Screen. Data for the rad50 strain (AID 155);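 also: 0% = growth of vehicle-only cultures of the same strain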; conditions: S. cerevisiae rad50 strain growth inhibition, stronger effect = higher value
Outline: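 Vehicle-treated cultures provide the reference for the growth inhibition reported for compound-exposed, repair-deficient yeast.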

[6] = NCI Yeast Anticancer Drug Screen. Data for the mec2-1 strain (AID 157); conditions: S. cerevisiae mec2-1 strain, stronger effect = higher value
Outline: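 Each compound was tested on mec2-1 yeast, a strain altered in DNA damage repair or cell cycle control. Growth inhibition is reported relative to vehicle.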

[7] = NCI Yeast Anticancer Drug Screen. Data for the sgs1 mgt1 strain (AID 161);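 also: 0% = growth of cultures given vehicle only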; conditions: S. cerevisiae sgs1 mgt1 strain, stronger effect = higher value
Outline: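 Test agents were incubated with a DNA-repair-mutant yeast strain. Growth was then read and compared against vehicle-treated controls.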

[8] = NCI Yeast Anticancer Drug Screen. Data for the CLN2oe strain (AID 163);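 also: 0% = growth of vehicle-only control cultures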; conditions: S. cerevisiae CLN2oe strain, stronger effect = higher value
Outline: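 First, the altered yeast strain was treated with each compound; second, its growth was measured; finally, inhibition was derived by comparison with vehicle controls.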

[9] = NCI Yeast Anticancer Drug Screen. Data for the cln2 rad14 strain (AID 165);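 also: 0% = growth equal to vehicle treated cultures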; conditions: S. cerevisiae cln2 rad14 strain, stronger effect = higher value
Outline: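 Test compounds were added to cln2 rad14 yeast cultures; inhibition of growth was then determined by comparison with vehicle treatment.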

[10] = NCI Yeast Anticancer Drug Screen. Data for the bub3 strain (AID 167); conditions: S. cerevisiae bub3 mutant strain, stronger effect = higher value
Outline: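 Mutant yeast screening strain plus compound; vehicle-treated cultures serve as the 0% inhibition reference.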

[11] = NCI Yeast Anticancer Drug Screen. Data for the wt2 strain (AID 169); conditions: S. cerevisiae wt2 strain growth inhibition, stronger effect = higher value
Outline: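 The panel's yeast strains carry defined changes in DNA repair or cell cycle genes. Each strain is grown with compound, and growth loss is scored relative to vehicle.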

[12] = NCI Yeast Anticancer Drug Screen. Data for the mlh1 strain (AID 171);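 also: 0% = growth of vehicle-treated control cultures of the same strain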; conditions: S. cerevisiae mlh1 strain growth inhibition, stronger effect = higher value
Outline: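 Inhibition values reflect reduced yeast growth in the presence of compound, referenced to vehicle controls, using a strain chosen for its alteration in DNA repair or cell cycle control.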

[13] = NCI Yeast Anticancer Drug Screen. Data for the sgs1 strain (AID 173);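 also: 0% = growth of vehicle-only control cultures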; conditions: S. cerevisiae sgs1 mutant, stronger effect = higher value
Outline: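 Vehicle-treated cultures served as reference for growth inhibition of a yeast strain altered in DNA damage repair or cell cycle control after compound exposure.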

[14] = NCI Yeast Anticancer Drug Screen. Data for the mlh1 rad18 strain (AID 175); conditions: S. cerevisiae mlh1 rad18 strain growth inhibition, stronger effect = higher value
Outline: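 Inhibition values reflect reduced growth of mutant yeast versus vehicle-treated controls following compound exposure; the mutations affect DNA damage repair.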

[15] = NCI Yeast Anticancer Drug Screen. Data for the rad18 strain (AID 177); conditions: S. cerevisiae rad18 mutant growth inhibition, stronger effect = higher value
Outline: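 Steps: expose repair-mutant yeast to compound; measure growth; express as inhibition relative to vehicle control.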

[16] = at 5.0 µM (retest, dose inferred, filed as 0.5)
[17] = at 50.0 µM (retest, dose inferred, filed as 5.0)

Cc1cc(N(CCOS(C)(=O)=O)CCOS(C)(=O)=O)ccc1C=Nc1ccc(-c2csc(-c3ccccc3)n2)c(Cl)c1
growth inhibition ([1]; at 1.2 µM): 14% (inactive) | growth inhibition ([1]; at 3.7 µM): 57% (inactive) | growth inhibition ([1]; at 11.0 µM): 90% (active) | growth inhibition ([1]; at 33.0 µM): 96% (active) | growth inhibition ([1]; at 100.0 µM): 84% (active) | growth inhibition ([2]; at 1.2 µM): -26% (inactive) | growth inhibition ([2]; at 3.7 µM): -8% (inactive) | growth inhibition ([2]; at 11.0 µM): 56% (inactive) | growth inhibition ([2]; at 33.0 µM): 98% (active) | growth inhibition ([2]; at 100.0 µM): 92% (active) | growth inhibition ([3]; at 1.2 µM): 3% (inactive) | growth inhibition ([3]; at 3.7 µM): -1% (inactive) | growth inhibition ([3]; at 11.0 µM): 13% (inactive) | growth inhibition ([3]; at 33.0 µM): 62% (inactive) | growth inhibition ([3]; at 100.0 µM): 85% (active) | growth inhibition ([4]; at 1.2 µM): 13% (inactive) | growth inhibition ([4]; at 3.7 µM): 43% (inactive) | growth inhibition ([4]; at 11.0 µM): 81% (active) | growth inhibition ([4]; at 33.0 µM): 98% (active) | growth inhibition ([4]; at 100.0 µM): 92% (active) | growth inhibition ([5]; at 1.2 µM): 2% (inactive) | growth inhibition ([5]; at 3.7 µM): 28% (inactive) | growth inhibition [5, 16]: 53% (inactive) and 4% (inactive) | growth inhibition ([5]; at 11.0 µM): 78% (active) | growth inhibition ([5]; at 33.0 µM): 96% (active) | growth inhibition [5, 17]: 96% (active) and 94% (active) | growth inhibition ([5]; at 50.0 µM): 93.2% (active) | growth inhibition ([5]; at 100.0 µM): 91% (active) | growth inhibition ([6]; at 1.2 µM): -2% (inactive) | growth inhibition ([6]; at 3.7 µM): 30% (inactive) | growth inhibition [6, 16]: 51% (inactive) and -1% (inactive) | growth inhibition ([6]; at 11.0 µM): 85% (active) | growth inhibition ([6]; at 33.0 µM): 97% (active) | growth inhibition [6, 17]: 97% (active) | growth inhibition ([6]; at 50.0 µM): 97.1% (active) | growth inhibition ([6]; at 100.0 µM): 92% (active) | growth inhibition [7, 16]: 20% (inactive) and 8% (inactive) | growth inhibition [7, 17]: 5% (inactive) and 97% (active) | growth inhibition ([7]; at 50.0 µM): 82.8% (active) and 96.2% (active) | growth inhibition ([8]; at 1.2 µM): 36% (inactive) | growth inhibition ([8]; at 3.7 µM): 37% (inactive) | growth inhibition ([8]; at 11.0 µM): 79% (active) | growth inhibition ([8]; at 33.0 µM): 98% (active) | growth inhibition ([8]; at 100.0 µM): 92% (active) | growth inhibition [9, 16]: 29% (inactive) and -6% (inactive) | growth inhibition [9, 17]: -5% (inactive) and 95% (active) | growth inhibition ([9]; at 50.0 µM): 82.8% (active) and 92.5% (active) | growth inhibition ([10]; at 1.2 µM): 0% (inactive) | growth inhibition ([10]; at 3.7 µM): 20% (inactive) | growth inhibition [10, 16]: 18% (inactive) and 0% (inactive) | growth inhibition ([10]; at 11.0 µM): 76% (active) | growth inhibition ([10]; at 33.0 µM): 97% (active) | growth inhibition [10, 17]: -19% (inactive) and 95% (active) | growth inhibition ([10]; at 50.0 µM): 81.4% (active) and 94% (active) | growth inhibition ([10]; at 100.0 µM): 92% (active) | growth inhibition ([11]; at 1.2 µM): -4% (inactive) | growth inhibition ([11]; at 3.7 µM): 4% (inactive) | growth inhibition ([11]; at 11.0 µM): 72% (active) | growth inhibition ([11]; at 33.0 µM): 97% (active) | growth inhibition ([11]; at 100.0 µM): 92% (active) | growth inhibition ([12]; at 1.2 µM): -1% (inactive) | growth inhibition ([12]; at 3.7 µM): 25% (inactive) | growth inhibition ([12]; at 11.0 µM): 80% (active) | growth inhibition ([12]; at 33.0 µM): 97% (active) | growth inhibition ([12]; at 100.0 µM): 90% (active) | growth inhibition ([13]; at 1.2 µM): 10% (inactive) | growth inhibition ([13]; at 3.7 µM): 22% (inactive) | growth inhibition ([13]; at 11.0 µM): 82% (active) | growth inhibition ([13]; at 33.0 µM): 97% (active) | growth inhibition ([13]; at 100.0 µM): 92% (active) | growth inhibition [14, 16]: 86% (active) and 5% (inactive) | growth inhibition [14, 17]: 95% (active) and 96% (active) | growth inhibition ([14]; at 50.0 µM): 95.2% (active) | growth inhibition ([15]; at 1.2 µM): 58% (inactive) | growth inhibition ([15]; at 3.7 µM): 83% (active) | growth inhibition ([15]; at 11.0 µM): 94% (active) | growth inhibition ([15]; at 33.0 µM): 97% (active) | growth inhibition ([15]; at 100.0 µM): 89% (active)
